# Test results from PMC7862700, “An all-to-all approach to the identification of sequence-specific readers for epigenetic DNA modifications on cytosine”.
# Assays:
# Test in all cases: DAPPL (digital affinity profiling via proximity ligation, sequencing); 10 mM Tris-HCl pH 7.5, 50 mM NaCl, 1 mM DTT, 4% glycerol, room temperature, 30 min; GST-TFs on glutathione beads, 16-mer random dsDNA library, 0.1% formaldehyde crosslink after washing; high values mean tight binding
# Settings in all cases: protein: recombinant; tags: N-terminal GST; dsDNA, one strand shown
# ELK1 = molecular target: T1, ELK1 (Homo sapiens, UniProt P19419 1-428)
# T1 sequence: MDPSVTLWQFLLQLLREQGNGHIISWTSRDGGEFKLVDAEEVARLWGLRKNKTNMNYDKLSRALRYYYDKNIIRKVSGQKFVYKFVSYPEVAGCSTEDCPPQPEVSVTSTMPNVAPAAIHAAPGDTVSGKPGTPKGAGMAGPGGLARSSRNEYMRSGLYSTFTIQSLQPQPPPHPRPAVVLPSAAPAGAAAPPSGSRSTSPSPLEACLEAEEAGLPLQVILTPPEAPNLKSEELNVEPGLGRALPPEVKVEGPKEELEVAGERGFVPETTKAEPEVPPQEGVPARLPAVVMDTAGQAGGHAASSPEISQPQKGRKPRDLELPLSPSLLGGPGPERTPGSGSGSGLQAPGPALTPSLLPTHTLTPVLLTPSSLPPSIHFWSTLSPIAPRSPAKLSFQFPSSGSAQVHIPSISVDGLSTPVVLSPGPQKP
# How it was run: (§1)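 GST fusions of human transcription factors were expressed in yeast and captured with glutathione beads. Once given DNA barcodes and pooled alongside a tag-only sample, they were incubated for 30 min at room temperature with 200 nmole of a random double-stranded 16-mer DNA library in Tris/NaCl/DTT/glycerol buffer, then washed, crosslinked (0.1% formaldehyde), proximity-ligated, PCR-amplified and sequenced on an Illumina NextSeq500. The binding signal of each hexamer is its read frequency for a factor divided by its frequency for the tag-only sample.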
# GABPA = molecular target: T2, GABPA (Homo sapiens, UniProt Q06546 1-454)
# T2 sequence: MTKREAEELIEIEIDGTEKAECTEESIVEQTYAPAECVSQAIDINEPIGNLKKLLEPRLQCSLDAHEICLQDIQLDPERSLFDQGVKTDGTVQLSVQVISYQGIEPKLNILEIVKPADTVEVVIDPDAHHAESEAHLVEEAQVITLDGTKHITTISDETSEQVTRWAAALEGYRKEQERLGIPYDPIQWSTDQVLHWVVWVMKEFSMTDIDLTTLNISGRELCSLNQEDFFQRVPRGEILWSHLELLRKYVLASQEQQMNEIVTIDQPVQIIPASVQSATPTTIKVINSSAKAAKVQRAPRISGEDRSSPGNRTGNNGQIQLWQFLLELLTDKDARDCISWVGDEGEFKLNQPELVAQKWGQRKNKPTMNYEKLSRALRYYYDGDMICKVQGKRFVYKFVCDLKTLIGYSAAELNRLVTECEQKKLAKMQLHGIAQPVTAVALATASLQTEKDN
# How it was run: as §1
# ERG = molecular target: T3, ERG (Homo sapiens, UniProt P11308 1-479)
# T3 sequence: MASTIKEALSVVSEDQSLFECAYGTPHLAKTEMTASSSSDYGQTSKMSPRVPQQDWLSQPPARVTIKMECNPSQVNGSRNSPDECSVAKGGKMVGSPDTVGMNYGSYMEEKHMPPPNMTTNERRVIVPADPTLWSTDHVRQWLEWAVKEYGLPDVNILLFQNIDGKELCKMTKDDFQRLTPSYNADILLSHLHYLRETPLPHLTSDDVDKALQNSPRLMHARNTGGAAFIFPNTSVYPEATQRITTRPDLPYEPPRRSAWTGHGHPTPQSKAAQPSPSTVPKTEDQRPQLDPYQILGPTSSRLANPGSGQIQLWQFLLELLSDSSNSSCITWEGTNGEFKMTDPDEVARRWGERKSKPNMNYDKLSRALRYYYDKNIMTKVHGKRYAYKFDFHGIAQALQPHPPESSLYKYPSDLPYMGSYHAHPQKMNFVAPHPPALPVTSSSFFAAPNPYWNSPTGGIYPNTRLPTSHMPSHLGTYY
# How it was run: as §1
# ELF1 = ELF1 (Homo sapiens, UniProt P32519 1-619)
# How it was run: as §1
# ELK3 = molecular target: T4, ELK3 (Homo sapiens, UniProt P41970 1-407)
# T4 sequence: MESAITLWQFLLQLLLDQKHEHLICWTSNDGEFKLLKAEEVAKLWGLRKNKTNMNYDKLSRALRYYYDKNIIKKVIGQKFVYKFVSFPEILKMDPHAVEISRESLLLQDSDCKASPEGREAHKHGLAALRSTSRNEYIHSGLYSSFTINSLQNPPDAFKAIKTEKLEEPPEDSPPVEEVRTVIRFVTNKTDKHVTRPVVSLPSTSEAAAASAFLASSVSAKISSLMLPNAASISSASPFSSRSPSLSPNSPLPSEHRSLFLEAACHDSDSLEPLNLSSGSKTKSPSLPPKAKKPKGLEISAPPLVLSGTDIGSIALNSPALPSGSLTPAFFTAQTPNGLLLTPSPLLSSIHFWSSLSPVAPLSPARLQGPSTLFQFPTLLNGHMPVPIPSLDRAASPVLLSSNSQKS
# How it was run: as §1
# ETV5 = ETV5 (Homo sapiens, UniProt P41161 1-510)
# How it was run: as §1
# ELF4 = ELF4 (Homo sapiens, UniProt Q99607 1-663)
# How it was run: as §1
# ELF3 = molecular target: T5, ELF3 (Homo sapiens, UniProt P78545 1-371)
# T5 sequence: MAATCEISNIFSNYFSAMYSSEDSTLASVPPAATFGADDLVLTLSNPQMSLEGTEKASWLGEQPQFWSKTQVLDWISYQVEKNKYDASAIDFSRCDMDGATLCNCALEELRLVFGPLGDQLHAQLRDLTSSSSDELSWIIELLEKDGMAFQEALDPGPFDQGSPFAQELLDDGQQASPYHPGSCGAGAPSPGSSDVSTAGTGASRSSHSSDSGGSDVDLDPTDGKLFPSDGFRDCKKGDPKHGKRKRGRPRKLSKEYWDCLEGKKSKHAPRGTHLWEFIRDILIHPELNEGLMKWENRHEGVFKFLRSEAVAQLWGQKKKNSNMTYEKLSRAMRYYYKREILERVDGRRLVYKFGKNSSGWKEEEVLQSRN
# How it was run: as §1
# ERF = molecular target: T6, ERF (Homo sapiens, UniProt P50548 1-548)
# T6 sequence: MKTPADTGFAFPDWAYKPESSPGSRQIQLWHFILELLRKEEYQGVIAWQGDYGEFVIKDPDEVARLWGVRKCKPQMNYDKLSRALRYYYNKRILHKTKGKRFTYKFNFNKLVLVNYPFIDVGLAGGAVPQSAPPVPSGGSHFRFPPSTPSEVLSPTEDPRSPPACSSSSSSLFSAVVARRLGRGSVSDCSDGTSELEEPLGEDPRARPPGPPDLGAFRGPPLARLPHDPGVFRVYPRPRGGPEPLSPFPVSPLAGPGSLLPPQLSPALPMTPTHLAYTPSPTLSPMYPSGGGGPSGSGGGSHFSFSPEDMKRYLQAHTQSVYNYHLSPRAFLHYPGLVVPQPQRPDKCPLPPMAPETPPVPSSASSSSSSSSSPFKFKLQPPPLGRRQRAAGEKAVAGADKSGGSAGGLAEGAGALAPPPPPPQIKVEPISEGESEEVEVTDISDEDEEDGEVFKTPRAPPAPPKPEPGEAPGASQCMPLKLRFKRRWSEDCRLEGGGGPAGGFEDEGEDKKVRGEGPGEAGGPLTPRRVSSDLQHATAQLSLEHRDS
# How it was run: as §1
# ETV3L = molecular target: T7, ETV3L (Homo sapiens, UniProt Q6ZN32 1-361)
# T7 sequence: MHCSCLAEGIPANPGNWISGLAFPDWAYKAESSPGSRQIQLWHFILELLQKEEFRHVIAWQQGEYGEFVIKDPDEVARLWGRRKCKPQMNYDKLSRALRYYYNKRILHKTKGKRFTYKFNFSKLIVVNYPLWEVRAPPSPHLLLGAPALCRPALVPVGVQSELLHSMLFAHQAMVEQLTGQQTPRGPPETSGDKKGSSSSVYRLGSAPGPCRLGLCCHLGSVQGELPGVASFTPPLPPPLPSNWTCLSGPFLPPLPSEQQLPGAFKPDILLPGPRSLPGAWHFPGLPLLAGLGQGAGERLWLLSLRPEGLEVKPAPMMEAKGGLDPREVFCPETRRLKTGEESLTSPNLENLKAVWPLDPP
# How it was run: as §1
# ETS2 = molecular target: T8, ETS2 (Homo sapiens, UniProt P15036 1-469)
# T8 sequence: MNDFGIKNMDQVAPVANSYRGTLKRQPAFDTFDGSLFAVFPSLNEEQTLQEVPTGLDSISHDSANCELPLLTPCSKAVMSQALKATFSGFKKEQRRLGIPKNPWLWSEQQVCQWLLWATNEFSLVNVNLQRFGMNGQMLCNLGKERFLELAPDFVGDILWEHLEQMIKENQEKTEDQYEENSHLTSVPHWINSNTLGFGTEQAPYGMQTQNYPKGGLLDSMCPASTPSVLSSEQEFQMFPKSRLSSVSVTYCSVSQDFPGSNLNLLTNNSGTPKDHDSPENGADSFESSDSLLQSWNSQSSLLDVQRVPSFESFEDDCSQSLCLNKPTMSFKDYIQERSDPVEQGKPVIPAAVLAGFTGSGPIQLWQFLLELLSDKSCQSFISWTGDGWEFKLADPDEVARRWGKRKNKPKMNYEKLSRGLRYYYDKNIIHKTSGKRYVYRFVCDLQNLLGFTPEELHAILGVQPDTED
# How it was run: as §1
# ETV3 = molecular target: T9, ETV3 (Homo sapiens, UniProt P41162-2 1-143)
# T9 sequence: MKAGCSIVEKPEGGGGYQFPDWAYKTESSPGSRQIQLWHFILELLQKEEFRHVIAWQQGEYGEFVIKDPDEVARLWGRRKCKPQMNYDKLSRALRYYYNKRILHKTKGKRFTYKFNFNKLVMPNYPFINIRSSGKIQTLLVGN
# How it was run: as §1
# Chain of ELF4 (Q99607 whole entry): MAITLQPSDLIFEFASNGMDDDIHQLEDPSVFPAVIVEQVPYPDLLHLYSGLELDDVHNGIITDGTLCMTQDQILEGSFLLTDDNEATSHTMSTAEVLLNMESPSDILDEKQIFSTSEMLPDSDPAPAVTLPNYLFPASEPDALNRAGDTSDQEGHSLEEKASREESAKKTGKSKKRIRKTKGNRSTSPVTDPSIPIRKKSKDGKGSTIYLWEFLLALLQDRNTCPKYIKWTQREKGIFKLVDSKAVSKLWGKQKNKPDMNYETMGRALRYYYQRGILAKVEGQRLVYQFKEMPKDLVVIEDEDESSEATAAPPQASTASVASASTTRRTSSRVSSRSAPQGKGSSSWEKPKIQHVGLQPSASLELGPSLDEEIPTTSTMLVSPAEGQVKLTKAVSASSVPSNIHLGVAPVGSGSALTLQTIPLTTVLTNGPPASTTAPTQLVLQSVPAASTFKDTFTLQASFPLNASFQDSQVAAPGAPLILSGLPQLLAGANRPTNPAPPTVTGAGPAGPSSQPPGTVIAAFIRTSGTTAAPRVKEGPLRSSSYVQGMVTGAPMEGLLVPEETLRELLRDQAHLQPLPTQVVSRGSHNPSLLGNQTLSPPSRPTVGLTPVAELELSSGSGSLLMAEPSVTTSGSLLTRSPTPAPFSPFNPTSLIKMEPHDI
# Chain of ELF1 (P32519 whole entry): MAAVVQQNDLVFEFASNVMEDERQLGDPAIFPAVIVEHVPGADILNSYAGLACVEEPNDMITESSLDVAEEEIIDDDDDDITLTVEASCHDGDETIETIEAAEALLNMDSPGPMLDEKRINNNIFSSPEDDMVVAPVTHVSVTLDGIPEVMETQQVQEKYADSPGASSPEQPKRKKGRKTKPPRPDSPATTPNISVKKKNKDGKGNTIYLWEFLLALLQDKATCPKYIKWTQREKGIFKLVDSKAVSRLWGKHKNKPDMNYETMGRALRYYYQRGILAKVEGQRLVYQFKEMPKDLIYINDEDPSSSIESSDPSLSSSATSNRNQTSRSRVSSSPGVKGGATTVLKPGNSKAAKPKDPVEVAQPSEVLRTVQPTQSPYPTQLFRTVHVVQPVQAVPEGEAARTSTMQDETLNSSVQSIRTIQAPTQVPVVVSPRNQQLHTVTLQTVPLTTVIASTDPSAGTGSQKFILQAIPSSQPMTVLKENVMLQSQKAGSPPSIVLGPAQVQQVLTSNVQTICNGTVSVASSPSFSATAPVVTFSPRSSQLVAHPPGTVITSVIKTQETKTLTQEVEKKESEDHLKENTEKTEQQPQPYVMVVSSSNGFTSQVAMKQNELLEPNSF
# Chain of ETV5 (P41161 whole entry): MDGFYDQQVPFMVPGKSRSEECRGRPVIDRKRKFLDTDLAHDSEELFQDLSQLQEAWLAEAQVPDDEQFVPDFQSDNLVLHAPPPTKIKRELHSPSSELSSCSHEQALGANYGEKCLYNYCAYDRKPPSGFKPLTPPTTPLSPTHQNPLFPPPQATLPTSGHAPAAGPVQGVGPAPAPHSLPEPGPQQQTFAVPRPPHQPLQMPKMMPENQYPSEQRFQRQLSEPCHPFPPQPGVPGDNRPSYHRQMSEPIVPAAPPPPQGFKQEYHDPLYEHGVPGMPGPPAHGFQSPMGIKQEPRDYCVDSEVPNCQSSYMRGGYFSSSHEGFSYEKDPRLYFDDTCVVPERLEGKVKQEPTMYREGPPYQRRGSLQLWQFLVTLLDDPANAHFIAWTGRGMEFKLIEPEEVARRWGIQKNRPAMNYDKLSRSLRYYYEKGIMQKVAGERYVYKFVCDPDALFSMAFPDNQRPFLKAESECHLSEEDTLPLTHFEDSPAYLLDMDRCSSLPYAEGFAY
sequence,measurement,setting,value
CCCAAG,binding signal,ELK1,"1.07 fold enrichment (6-mer frequency, TF over GST control)"
same,binding signal,GABPA,"1.07 fold enrichment (6-mer frequency, TF over GST control)"
same,binding signal,ERG,"1.04 fold enrichment (6-mer frequency, TF over GST control)"
same,binding signal,ELF1,"1.06 fold enrichment (6-mer frequency, TF over GST control)"
same,binding signal,ELK3,"1 fold enrichment (6-mer frequency, TF over GST control)"
same,binding signal,ETV5,"1.01 fold enrichment (6-mer frequency, TF over GST control)"
same,binding signal,ELF4,"1.03 fold enrichment (6-mer frequency, TF over GST control)"
same,binding signal,ELF3,"1.12 fold enrichment (6-mer frequency, TF over GST control)"
same,binding signal,ERF,"1.06 fold enrichment (6-mer frequency, TF over GST control)"
same,binding signal,ETV3L,"1.01 fold enrichment (6-mer frequency, TF over GST control)"
same,binding signal,ETS2,"1 fold enrichment (6-mer frequency, TF over GST control)"
same,binding signal,ETV3,"1.03 fold enrichment (6-mer frequency, TF over GST control)"
